# Only a selection was taken, and hits are over-represented in it overall.
# ALOX12 inhib: qHTS Assay for Inhibitors of 12-hLO (12-human lipoxygenase) | Polyunsaturated fatty acid lipoxygenase ALOX12 (Homo sapiens), P18054 | purified 12-hLO, xylenol orange hydroperoxide absorbance | Potency, µM (doses to about 57.1 µM), hits mostly inhibitors | 150,000 compounds, 0.12% hits | AID 1452, 2008; also: nearly all actives have a fitted effect of over 55% in size
# Target sequence (P18054 whole entry, looked up): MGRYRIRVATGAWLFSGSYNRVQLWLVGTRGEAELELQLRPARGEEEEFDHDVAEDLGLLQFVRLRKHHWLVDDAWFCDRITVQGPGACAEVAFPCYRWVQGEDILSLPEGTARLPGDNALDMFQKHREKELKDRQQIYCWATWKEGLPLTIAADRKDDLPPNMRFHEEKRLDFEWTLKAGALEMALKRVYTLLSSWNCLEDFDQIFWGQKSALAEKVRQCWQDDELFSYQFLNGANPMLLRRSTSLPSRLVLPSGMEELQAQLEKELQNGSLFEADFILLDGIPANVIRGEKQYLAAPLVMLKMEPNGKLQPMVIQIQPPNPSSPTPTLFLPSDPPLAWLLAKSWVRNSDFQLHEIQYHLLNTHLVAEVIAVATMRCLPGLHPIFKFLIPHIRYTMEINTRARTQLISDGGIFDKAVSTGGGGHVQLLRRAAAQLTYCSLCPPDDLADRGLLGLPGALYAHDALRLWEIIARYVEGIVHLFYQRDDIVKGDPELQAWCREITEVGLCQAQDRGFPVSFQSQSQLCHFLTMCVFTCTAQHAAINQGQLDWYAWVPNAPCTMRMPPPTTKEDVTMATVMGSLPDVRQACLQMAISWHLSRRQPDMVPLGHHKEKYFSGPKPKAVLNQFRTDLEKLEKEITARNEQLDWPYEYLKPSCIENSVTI
#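 Xylenol orange chromogenic assay: hydroperoxide from 12hLO oxidises Fe(II), giving red-shifted Fe(III)-XO absorbance. Conditions: 150 nM enzyme, 40 uM arachidonic acid, 25 mM Hepes pH 7.0, 0.01% Triton X-100, 30 min, room temperature.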
# ALOX15B inhib: qHTS Assay for Inhibitors of 15-hLO-2 (15-human lipoxygenase 2); purified 15hLO-2, xylenol orange hydroperoxide absorbance; Polyunsaturated fatty acid lipoxygenase ALOX15B (Homo sapiens), O15296; Potency, µM (series often up to 57.1 µM), hits mostly inhibitors; 110,000 compounds, 0.56% hits; also: nearly all actives have a fitted effect of over 60% in size
#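 Screening format was qHTS against 50 nM purified 15hLO-2 in Hepes pH 7.5 with detergent. Activity follows hydroperoxide formation from 45 uM arachidonic acid, measured as 573:405 nm absorbance ratio of the ferric-xylenol orange complex.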
# Numbers stand for hits; – = inactive; ? = inconclusive; · = not tested or not shown; ! = not confirmed by another sample; [ ] = dose if it differs, or a comment. Calls follow the shape of the dose curve; as a rule, active = well fitted curve in the direction sought with a large enough effect; inconclusive = small, poorly fitted or top-dose-only effect, or another doubt; inactive = no such curve, though single readings can be large; an effect the other way counts as inactive or inconclusive.
SMILES,ALOX12 inhib,ALOX15B inhib
CC(C)COc1ccc(CSCCNC(=S)Nc2ccccc2)cc1,28µM,25µM
CCCc1ccc(/C=C2\C(=O)c3ccccc3C(O)=C2C(=O)OCC)cc1,–,6.3µM
COc1ccccc1NC(=S)NC(=O)C1CC1,–,·
COc1ccc(NC(=S)NCCc2ccccc2)c(OC)c1,–,–
Nc1ccc(N(c2ccccc2)c2ccc(N)cc2)cc1,–,0.63µM
CN(C)c1ccc(C=Nc2ccc(N(C)C)cc2)cc1,–,·
CC/C=C\C/C=C\C/C=C\CCCCCCCCCCCC(=O)O,–,·
CCOC(=O)c1cc(C(=O)OCC)c(=O)[nH]c1C,–,·
CC(C)(C)C(=O)[C@H]([C@@H](c1ccccc1)N1CCOCC1)N1CCOCC1,–[11.4 µM],–[11.4 µM]
CC(C)(C)c1ccc(O)c(O)c1,–,5µM
O=S(=O)(O)c1cc(N=[N+]([O-])c2cc(S(=O)(=O)O)c3ccccc3c2)cc2ccccc12,–[11.4 µM],–[11.4 µM]
COc1ccccc1C1Nc2cccc3cccc(c23)N1,–,?
O=C(/C=C\c1ccc(O)c(O)c1)OCCc1ccccc1,?,13µM
COC(=O)c1ccc2c(c1)C(C)(C)C(/C=C/c1ccc(OC)c(OC)c1OC)=[N+]2C,?,13µM
C=CCCCCCCC=C,–,–
Cc1ccc(N=Nc2c(O)ccc3cc(S(=O)(=O)O)ccc23)cc1,–[11.4 µM],–[11.4 µM]
C=C(C)C(=O)OC,–,–
O=C(NC(=S)Nc1ccc(N2CCOCC2)c(Cl)c1)c1cncc(Br)c1,–,·
CS(=O)(=O)Nc1cccc(-c2nc(N3CCOCC3)c3ccccc3n2)c1,–,–
CCOC(=O)C1=C(O)c2ccccc2C(=O)/C1=C\c1ccc(CC)cc1,?,10µM
CCc1ccc(C(=O)NC(=S)Nc2ccc3c(c2)OCCO3)cc1,14µM,·
CC1CCN(CC[C@@H]2CCCN2S(=O)(=O)c2cccc(O)c2)CC1,–,–
COC(=O)[C@@]1(Cc2ccccc2)[C@H]2c3cc(C(=O)N4CCCC4)n(Cc4ccc(S(C)(=O)=O)cc4)c3C[C@H]2CN1C(=O)c1ccccc1,–,–
CC(CC1C(C#N)=C(N)SC(N)=C1C#N)c1ccccc1 (centres undefined),–,20µM
CCC/C=C(\CCC)C(NC(=O)C(C)(C)C)c1ccc(C(=O)OC)cc1 (centres undefined),–,–
SMILES,ALOX12 inhib,ALOX15B inhib
Cc1ccccc1-c1nccc(NCc2cccs2)n1,·,–
Clc1nc(Cl)nc(N(c2ccccc2)c2ccccc2)n1,–,·
C=C(C)CC1Nc2ccccc2NC1CC(=C)C (centres undefined),–,25µM
Cc1cccc(C)c1NC(=O)CN1C(=O)S/C(=C\c2cccn2-c2cccc(C(=O)O)c2)C1=O,–,?
COCCn1c(=O)c(CCc2ccccc2)nc2cnc(Oc3ccc(OC)cc3)nc21,·,–
CC/C=C\C/C=C\C/C=C\CCCCCCCC(=O)O,–[0.00818 µM],14µM!
COc1cccc(-c2nc(NCCN3CCOCC3)c3ccccc3n2)c1,·,–
COC(=O)c1ccc2c(c1)C(C)(C)C(/C=C/c1ccc(O)cc1)=[N+]2C,–,–[11.4 µM]
O=c1c(-c2cccs2)nc2cnc(N3CCNCC3)nc2n1-c1ccccc1,–,–
CS(=O)(=O)Nc1c(O)ccc2c1CCC[C@H]2C1=NCCN1,–,–
COc1ccc(OC)c2c(=S)c3ccccc3[nH]c12,25µM,–
C=C(C)CN1C(=O)c2ccccc2C1=O,–,–
CCOC(=O)CCCCCCCCCCCCC1C=CCC1 (centres undefined),–,–
COc1ccccc1NC(=S)NCCc1ccc(Cl)cc1,14µM,?
CCCCOc1ccc(CSCCNC(=S)Nc2ccccc2)cc1,–,·
CN(C)c1ccc(N=Cc2ccco2)cc1,?,32µM
CCOC(=O)c1ccc(N2CSC3=C(C#N)C(c4ccc(OC)cc4OC)CC(=O)N3C2)cc1 (centres undefined),?,–
Oc1ccc(/C=N/n2c(-c3ccco3)csc2=Nc2cccnc2)c(O)c1,–,·
N[C@@]1(C(=O)O)CO[C@H]2[C@H](C(=O)O)[C@H]21,–[0.00818 µM],–[0.0915 µM]
C#CCOC(=O)[C@H](N)CC(N)=O,–[11.4 µM],–[11.4 µM]
CC(=O)N[C@@H](CSC/C=C(\C)CC/C=C(\C)CC/C=C(\C)CCC=C(C)C)C(=O)O,–,·
COc1cc(OC)c(C2CC(=O)N3CN(c4ccccc4)CSC3=C2C#N)cc1OC (centres undefined),–,10µM
NC(=S)NNc1cc(Cl)cc(Cl)c1,?,2.5µM
CCOC(=O)C1=NN(c2ccccc2)C(=O)/C1=C\c1ccc(N(C)C)cc1,–,–
COc1ccccc1CN1CCC2(CC1)CCN(C(=O)c1c(C)noc1C)CC2,–,–
SMILES,ALOX12 inhib,ALOX15B inhib
CN(C)Cc1cc(O)c(O)c(CN(C)C)c1,–[11.4 µM],–[11.4 µM]
Cc1cc(C)cc(NC(=S)/N=C(\N)Nc2nc(C)c3ccccc3n2)c1,–,·
Cc1ccc2[nH]c(=S)cc(C)c2c1,–,13µM
O=[N+]([O-])c1cc(C(F)(F)F)ccc1NCCNC(=S)Nc1ccc(Cl)cc1,?,32µM
COCCOC(=O)C1=C(C)N(c2ccccc2)C(=O)NC1c1cccc([N+](=O)[O-])c1 (centres undefined),–,·
Cc1cccc(NC(=S)/N=C(\N)Nc2nc(C)c3cc(C)ccc3n2)c1,–,·
CCOC(=O)c1cc(C)[nH]c(=S)c1C#N,–,25µM
Cc1ccc(NC(=S)/N=C(\N)Nc2nc(C)c3ccccc3n2)cc1C,5.6µM,·
CC(c1ccccc1)C1C(C#N)=C(N)SC(N)=C1C#N (centres undefined),–,–
Oc1ccccc1C1Nc2cccc3cccc(c23)N1,?,2µM
CCN(CC)CCCCn1c(-c2ccccc2)nc2c(NCCOC)nc(C)nc21,–,–
CCOc1ccccc1N1C(=O)CC(Nc2ccc(N3CCOCC3)cc2)C1=O (centres undefined),?,16µM
O=c1oc2cc(N=Cc3ccc4c(c3)OCO4)ccc2c2ccccc12,–[11.4 µM],–[11.4 µM]
O=C(OCC1OC(OC(=O)c2cc(O)c(O)c(OC(=O)c3cc(O)c(O)c(O)c3)c2)[C@@H](OC(=O)c2cc(O)c(O)c(OC(=O)c3cc(O)c(O)c(O)c3)c2)C(OC(=O)c2cc(O)c(O)c(OC(=O)c3cc(O)c(O)c(O)c3)c2)C1OC(=O)c1cc(O)c(O)c(OC(=O)c2cc(O)c(O)c(O)c2)c1)c1cc(O)c(O)c(OC(=O)c2cc(O)c(O)c(O)c2)c1 (some centres undefined),0.56µM,1.6µM
CCc1ccccc1N1CSC2=C(C#N)C(c3cc(OC)c(OC)cc3OC)CC(=O)N2C1 (centres undefined),?,10µM
CC(/C=C1\N=C(SCc2ccccc2Cl)SC1=O)=C\c1ccccc1,–,25µM
C[C@@H](O)CCC[C@H](O)/C=C/[C@@H]1[C@@H](C/C=C\CCCC(=O)O)[C@@H](O)C[C@H]1O,–,·
CCCN=C(C)C1=C(O)c2ccccc2C1=O,–,·
CCSC1=N/C(=C\c2cccc(F)c2)C(=O)S1,–,·
CC(=O)c1ccc2c(c1)Nc1ccccc1S2,–,–
C=CCSc1nc2ccccc2c(=O)n1Cc1ccco1,–[11.4 µM],–[11.4 µM]
COc1ncc2nc(-c3ccc(F)cc3)c(=O)n(CCC#N)c2n1,–,–
Cc1cn(C2OC(COC(=O)c3ccccc3)C(OC(=O)c3ccccc3)C2OC(=O)c2ccccc2)c(=O)[nH]c1=O (centres undefined),–,·
COc1ccc(-c2oc3ccccc3c(=O)c2O)cc1,–,?

# Screens (PubChem BioAssay)
